{
  "source": "the supplement of paper PMC8728848",
  "assay_in_all_cases": "glycan array binding signal (z-score within array); higher = stronger binding",
  "details_in_all_cases": "glycan notation: IUPAC condensed, linker removed",
  "key": {"[1]": {"target": "Fuc(a1-2)Gal(b1-3)GalNAc(b1-3)Gal(a1-4)Gal(b1-4)Glc", "how_it_was_run": "(§1)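 From the Consortium for Functional Glycomics database, 3228 arrays were curated, keeping only those whose protein sequence was available. Binding is given as a within-array Z-score averaged across arrays sharing a protein sequence and across linkers. Negative Z-scores can be read as non-binding.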"}, "Fuc(a1-2)Gal(b1-4)GlcNAc": {"target": "Fuc(a1-2)Gal(b1-4)GlcNAc", "how_it_was_run": "as §1"}, "[2]": {"target": "Fuc(a1-2)Gal(b1-4)GlcNAc(b1-3)Gal(b1-4)GlcNAc", "how_it_was_run": "as §1"}, "[3]": {"target": "Fuc(a1-2)[Gal(a1-3)]Gal(b1-4)Glc", "how_it_was_run": "as §1"}, "[4]": {"target": "Fuc(a1-2)[Gal(a1-4)]Gal(b1-4)GlcNAc", "how_it_was_run": "as §1"}, "[5]": {"target": "Fuc(a1-2)[GalNAc(a1-3)]Gal(b1-4)GlcNAc", "how_it_was_run": "as §1"}, "[6]": {"target": "Fuc(a1-3)[Gal(b1-4)]GlcNAc(b1-2)Man(a1-6)[Gal(b1-4)GlcNAc(b1-2)Man(a1-3)]Man(b1-4)GlcNAc(b1-4)GlcNAc", "how_it_was_run": "as §1"}, "[7]": {"target": "Fuc(a1-3)[Gal3S(b1-4)]GlcNAc6S", "how_it_was_run": "as §1"}, "Gal(b1-3)Gal(b1-4)GlcNAc": {"target": "Gal(b1-3)Gal(b1-4)GlcNAc", "how_it_was_run": "as §1"}, "Gal(b1-4)Glc6S": {"target": "Gal(b1-4)Glc6S", "how_it_was_run": "as §1"}, "[8]": {"target": "Gal(b1-4)GlcNAc(b1-2)Man(a1-3)[Gal(b1-4)GlcNAc(b1-2)Man(a1-6)]Man(b1-4)GlcNAc(b1-4)GlcNAc", "how_it_was_run": "as §1"}, "[9]": {"target": "Gal(b1-4)GlcNAc(b1-3)[Gal(b1-4)GlcNAc(b1-6)]Gal(b1-4)GlcNAc", "how_it_was_run": "as §1"}, "[10]": {"target": "Gal(b1-4)GlcNAc(b1-6)[Gal(b1-3)]GalNAc", "how_it_was_run": "as §1"}, "[11]": {"target": "Gal3S(b1-4)[Fuc(a1-3)]Glc", "how_it_was_run": "as §1"}, "Gal3S6S(b1-4)GlcNAc6S": {"target": "Gal3S6S(b1-4)GlcNAc6S", "how_it_was_run": "as §1"}, "GlcNAc(b1-3)GalNAc": {"target": "GlcNAc(b1-3)GalNAc", "how_it_was_run": "as §1"}, "[12]": {"target": "GlcNAc(b1-3)[GlcNAc(b1-4)][GlcNAc(b1-6)]GlcNAc", "how_it_was_run": "as §1"}, "[13]": {"target": "Man(a1-2)Man(a1-3)[Man(a1-2)Man(a1-6)]Man", "how_it_was_run": "as §1"}, "[14]": {"target": "Neu5Ac(a2-3)Gal(b1-4)GlcNAc(b1-3)Gal(b1-4)[Fuc(a1-3)]GlcNAc", "how_it_was_run": "as §1"}, "[15]": {"target": "Neu5Ac(a2-8)Neu5Ac(a2-8)Neu5Ac", "how_it_was_run": "as §1"}},
  "note": "The full list was thinned out, with the strongest signals kept by preference.",
  "data": [
    {"binder": "MCI4 (Toxoplasma gondii), Q9XZH7 (protein) MRASLPVHLVVCTQLSAVWFGVAKAHGGHRLEPHVPGFLQGFTDITPAGDDVSANVTSSEPAKLDLSCVHSDNKGSRAPTIGEPVPDVSLEQCAAQCKAVDGCTHFTYNDDSKMCHVKEGKPDLYDLTGGKTASRSCDRSCFEQHVSYEGAPDVMTAMVTSQSADCQAACAADPSCEIFTYNEHDQKCTFKGRGFSAFKERGVLGVTSGPKQFCDEGGKLTQEEMEDQISGCIQLSDVGSMTADLEEPMEADSVGACMERCRCDGRCTHFTFNDNTRMCYLKGDKMQLYSSPGDRTGPKSCDSSCFSNGVSYVDDPATDVETVFEISHPIYCQVICAANPLCTVFQWYASEAKCVVKRKGFYKHRKTGVTGVTVGPREFCDFGGSIRDREEADAVGSDDGLNAEATMANSPDFHDEVECVHTGNIGSKAQTIGEVKRASSLSECRARCQAEKECSHYTYNVKSGLCYPKRGKPQFYKYLGDMTGSRTCDTSCLRRGVDYSQGPEVGKPWYSTLPTDCQVACDAEDACLVFTWDSATSRCYLIGSGFSAHRRNDVDGVVSGPYTFCDNGENLQVLEAKDTE", "values": [
      {"measurement": "glycan array binding signal (z-score)", "setting": "[1]", "value": -0.22},
      {"measurement": "glycan array binding signal (z-score)", "setting": "Fuc(a1-2)Gal(b1-4)GlcNAc", "value": -0.204},
      {"measurement": "glycan array binding signal (z-score)", "setting": "[2]", "value": -0.214},
      {"measurement": "glycan array binding signal (z-score)", "setting": "[3]", "value": -0.206},
      {"measurement": "glycan array binding signal (z-score)", "setting": "[4]", "value": -0.203},
      {"measurement": "glycan array binding signal (z-score)", "setting": "[5]", "value": -0.21},
      {"measurement": "glycan array binding signal (z-score)", "setting": "[6]", "value": -0.201},
      {"measurement": "glycan array binding signal (z-score)", "setting": "[7]", "value": -0.225},
      {"measurement": "glycan array binding signal (z-score)", "setting": "Gal(b1-3)Gal(b1-4)GlcNAc", "value": 5.93},
      {"measurement": "glycan array binding signal (z-score)", "setting": "Gal(b1-4)Glc6S", "value": 5.04},
      {"measurement": "glycan array binding signal (z-score)", "setting": "[8]", "value": 4.68},
      {"measurement": "glycan array binding signal (z-score)", "setting": "[9]", "value": 7.5},
      {"measurement": "glycan array binding signal (z-score)", "setting": "[10]", "value": 5.16},
      {"measurement": "glycan array binding signal (z-score)", "setting": "[11]", "value": -0.213},
      {"measurement": "glycan array binding signal (z-score)", "setting": "Gal3S6S(b1-4)GlcNAc6S", "value": -0.228},
      {"measurement": "glycan array binding signal (z-score)", "setting": "GlcNAc(b1-3)GalNAc", "value": -0.203},
      {"measurement": "glycan array binding signal (z-score)", "setting": "[12]", "value": -0.202},
      {"measurement": "glycan array binding signal (z-score)", "setting": "[13]", "value": -0.213},
      {"measurement": "glycan array binding signal (z-score)", "setting": "[14]", "value": -0.217},
      {"measurement": "glycan array binding signal (z-score)", "setting": "[15]", "value": -0.217}
    ]}
  ]
}
